Data reported in PubChem BioAssay AID493168 (National Center for Advancing Translational Sciences (NCATS), 2011).
Records with an inconclusive call do not appear. The source made the active and inactive calls. The call rests on the fitted dose curve; in most records, active means well fitted inhibition curve with a large enough effect; inconclusive means small, poorly fitted or top-dose-only effect, or effect the other way; inactive means flat fitted curve, though single readings scatter.

What follows are compounds tested against Ubiquitin carboxyl-terminal hydrolase 2 (Homo sapiens) (UniProt O75604) (assay: Confirmation Assay for Inhibitors of Ubiquitin-specific Protease USP2a Using CHOP2 as the Reporter). Conditions: USP2 core, Ub-CHOP2 coupled reporter fluorescence; series mostly up to 38.3 µM; activity change, negative = inhibition: at the top concentration.
Method in brief: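 Ub-CHOP2 cleavage coupled to reporter activation was read by fluorescence after 60 min at RT, with 25 nM final Ub-CHOP2 and substrate. Enzyme (10 nM final USP2 core) first sat 30 min with compound; data were normalized to NEM and fitted to concentration-response curves.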
Further: nearly all actives have a fitted effect of over 55% in size.
Potency means the concentration at half of the fitted maximal effect.
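Wherever activity change, negative = inhibition is given: plate controls were DMSO wells for no effect and full inhibition by NEM control for full effect.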

Chain of Ubiquitin carboxyl-terminal hydrolase 2 (Homo sapiens) (O75604 whole entry, looked up): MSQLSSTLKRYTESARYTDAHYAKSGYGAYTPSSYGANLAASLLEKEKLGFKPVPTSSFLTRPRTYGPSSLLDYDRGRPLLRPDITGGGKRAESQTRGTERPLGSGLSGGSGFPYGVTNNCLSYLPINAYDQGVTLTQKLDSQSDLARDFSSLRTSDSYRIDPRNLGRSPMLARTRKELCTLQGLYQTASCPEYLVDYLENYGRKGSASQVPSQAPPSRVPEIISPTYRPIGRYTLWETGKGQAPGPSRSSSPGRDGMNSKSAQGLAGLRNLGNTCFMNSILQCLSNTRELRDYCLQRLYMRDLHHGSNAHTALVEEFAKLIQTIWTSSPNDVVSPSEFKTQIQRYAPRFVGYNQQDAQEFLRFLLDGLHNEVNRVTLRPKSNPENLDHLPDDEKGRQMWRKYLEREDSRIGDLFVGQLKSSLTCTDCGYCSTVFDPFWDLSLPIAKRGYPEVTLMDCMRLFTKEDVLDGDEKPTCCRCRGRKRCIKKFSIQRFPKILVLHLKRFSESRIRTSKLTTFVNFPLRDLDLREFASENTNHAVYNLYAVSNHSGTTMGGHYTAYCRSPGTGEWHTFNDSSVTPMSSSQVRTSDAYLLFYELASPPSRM

SMILES	activity change, negative = inhibition	Potency
Cc1cc(SCC(=O)Nc2ccccc2)nc(C)n1	-0.745% (inactive)	–
COc1ccc(/C=C\C(=O)O[C@@H]2C(O)C(O[C@@H]3OC(C)[C@H](O[C@@H]4OCC(O[C@H]5O[C@H](CO)[C@@H](O)C(O)C5O)C(O)C4O)C(O)C3O)[C@H](OC(=O)[C@]34CCC(C)(C)C[C@@H]3C3=CCC5[C@@]6(C)CC(O)C(O[C@@H]7OC(CO)C(O)[C@H](O)[C@H]7O)[C@@](C)(C(=O)O)C6CC[C@@]5(C)[C@]3(CO)CC4)O[C@H]2C)cc1 (stereo partly drawn)	2.28% (inactive)	–
O=C(CCn1c(=O)c2ccccc2n(Cc2ccccc2)c1=O)NCc1ccc2c(c1)OCO2	-12.1% (inactive)	–
Nc1ccccc1S(=O)(=O)NC1=NCCCCC1	2.55% (inactive)	–
O=C(Nc1ccc(N2CCCC2)cc1)c1ccc(Br)cc1	–	16.5 µM (active)
O=C(CSc1nc(O)cc(=O)n1-c1ccccc1)NC1CCCCC1	1.96% (inactive)	–
CNc1cccccc1=S	1.21% (inactive)	–
Cn1c(C(=O)N2CCN(Cc3ccc4c(c3)OCO4)CC2)cc2sccc21	-0.858% (inactive)	–
COc1ccc(CC(NC(C)=O)C(=O)NC2CCN(c3nc(C)cc(C)c3C#N)CC2)c(OC)c1 (stereo not drawn)	-0.456% (inactive)	–
CCC(C)(C(=O)NC1CCCCC1)N(C(=O)C1CCC(=O)N1)c1ccccc1 (stereo not drawn)	-1.54% (inactive)	–
Cc1cnc(N)c2c(=O)oc3ccccc3c12	5.48% (inactive)	–
COc1ccc(/C=C2/SC(=S)N(c3ccc(S(=O)(=O)Nc4nccs4)cc3)C2=O)cc1	–	13.1 µM (active)
CC[C@]12c3[nH]c4cc(-c5ccco5)ccc4c3CCN1C(=O)[C@@H](CC(=O)NC/C=C(\C)CCC=C(C)C)C[C@@H]2C(=O)N1CCN(C(=O)C2CC2)CC1	-2.16% (inactive)	–
